The whole screen tested about 31,000 sequences, of which about 1,400 (4.5%) were called active.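 Rule for the calls: active = median seed-adjusted z-score above 1 or below -1; inactive = the rest.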 The full list was thinned out, with actives kept by preference.

The nature of this experiment: Novel Modifiers of Survival Motor Neuron (SMN) Protein: Gene Identification via Genome-wide siRNA Screen.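 Note: luminescence tracks full-length SMN protein made from the SMN2 reporter.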 As to conditions: HEK293T SMN2-luciferase reporter, siRNA knockdown, 72 h; actives lie on both sides. Summed up:
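siRNA screen, 10418 genes ×3 siRNAs; 1 pmol/well, lipid reverse transfection into HEK293T SMN2-luc reporter line. 72 h, 37 °C, 5% CO2; ONE-Glo readout. Data: neg-ctrl normalized, log10, MAD; hit = MAD >1.0 or < -1.0.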
(In general: In a reporter assay the amount or activity of a reporter protein is the signal.)
GCCUUAAAGACUUACCGAATT against USPL1: the median seed-adjusted z-score is -1.87 (active).

On to GAAUGAAGGUUUAUAUUGATT against EPHB3, for which the median seed-adjusted z-score was -0.407 (inactive).

Turning to ACAAUGAAGUUCUCCCUGATT against PCGF1, the median seed-adjusted z-score is 0.508 (inactive).

Consider CCAUCAACACUGAAUUGCATT against SEC22B, for which the median seed-adjusted z-score is -0.106 (inactive).

As to CGAGAGGUGUAUCAAUAUATT against LIN7A, the median seed-adjusted z-score was -1.39 (active).

With GGGCUUUGAUAGGAAUGCATT against UBE2K, the median seed-adjusted z-score was 0.497 (inactive).

On to GGGCUGGAUUGGUACAGGATT against HS3ST2, for which the median seed-adjusted z-score was 0.133 (inactive).

For CCAUCAGUACAUAUCCGAATT against ABCA8, the median seed-adjusted z-score was -0.666 (inactive).

Regarding GCUUAAUGGUGUCCCGUAATT against PCCA, the median seed-adjusted z-score was 0 (inactive).

Consider GGGAAUAUCUCUUCCGACATT against ACTL7A, for which the median seed-adjusted z-score was 1.1 (active).

Turning to GAAAUCUUCUUACGAAAAATT against XPO7, the median seed-adjusted z-score is 0.546 (inactive).

On to CGGAUUAUCUUCUAUCUAUTT against SLC6A14, for which the median seed-adjusted z-score was 0 (inactive).

As to GGUCUUUGAUGCGAAGUUATT against DOCK2, the median seed-adjusted z-score was 0.151 (inactive).

For GGAUCGAGUUUGAUAACGATT against ITGA6, the median seed-adjusted z-score was -0.224 (inactive).

For the sequence CCCUUGUAGUGAAACGGAATT against CYP4F8, the median seed-adjusted z-score is 0.756 (inactive).

With CUGUAGAACUAGUCCUUAUTT against PRKRIR, the median seed-adjusted z-score was 0 (inactive).

For GACUAGCUGCUGAUAAGAATT against CKAP5, the median seed-adjusted z-score is -1.87 (active).

Regarding CGAGAGCUCCAGAUCAUGATT against GSK3B, the median seed-adjusted z-score is -0.952 (inactive).

Regarding GGACUUGGAUUCGAGGAUATT against COL15A1, the median seed-adjusted z-score was 0.161 (inactive).

Take GGUUGUCAUUAACAACAGUTT against DLST: the median seed-adjusted z-score was 1.16 (active).

For the sequence CCGGUAUUAGAAUCAAAGATT against POLS, the median seed-adjusted z-score was -0.334 (inactive).

For UGCUGUUCGUGGAUUUCAATT against CDX4, the median seed-adjusted z-score is 0.181 (inactive).

In the case of CAUUAAAGCAGCUACCAAUTT against PSMC3IP, the median seed-adjusted z-score is -0.0482 (inactive).

In the case of GCAGUUCGAGAAGAACUUUTT against LMBR1, the median seed-adjusted z-score is 0.236 (inactive).

As to CAGUAAGAAGGGUUCAAUATT against BTK, the median seed-adjusted z-score was -0.0648 (inactive).

For the sequence GAACAUCCGUGAGCAAGGATT against KCNJ8, the median seed-adjusted z-score is 0.329 (inactive).

Turning to GGCUAUAAUAGACACGAGATT against CDH6, the median seed-adjusted z-score was 0 (inactive).

Consider CAAUGUUUACUACAAUGAATT against TUBB2B, for which the median seed-adjusted z-score is 0.935 (inactive).

GGAUAUUAAGGACAGGAAATT against RAN: the median seed-adjusted z-score was -3.09 (active).

For the sequence CUCUACCCGUGCUAUAUAATT against TIGD1, the median seed-adjusted z-score is 0.224 (inactive).

For GGUUCCGAAUCUAUUCCAATT against PLTP, the median seed-adjusted z-score is 1.09 (active).

For GGACCGCUACUCUGAGUAUTT against KCNH6, the median seed-adjusted z-score is 0.424 (inactive).

With CCAGCACGUUGGAAGACCATT against ZNF808, the median seed-adjusted z-score was 0.138 (inactive).

As to GUGUCUCCAUAGUACGAGATT against ELP3, the median seed-adjusted z-score was 0.321 (inactive).

For AGGCCCUAGUGCUCAGAUATT against MMS19, the median seed-adjusted z-score was 0.0142 (inactive).

For GGUACCUGCUGAUUCAGAATT against SLC2A5, the median seed-adjusted z-score was -0.429 (inactive).

On to GCAAGUCCCGCAAAAAGAATT against NEIL1, for which the median seed-adjusted z-score is -0.168 (inactive).

CCUCAGUGUGGGUAUAAGATT against HIF1A: the median seed-adjusted z-score was 0.228 (inactive).

Take CGUGGGCUCUAUCUACUAUTT against PUF60: the median seed-adjusted z-score was 2.26 (active).

For the sequence CCGUGUCCAGGAACCUAUATT against LPHN3, the median seed-adjusted z-score was -0.0576 (inactive).

Turning to GAAUAAAAACGACCUCUUUTT against LZTR1, the median seed-adjusted z-score was 0.293 (inactive).

In the case of GGAGAACUACCAGAACCUUTT against ZNF74, the median seed-adjusted z-score was 1.17 (active).

As for CUGUCCAUCUGGGUCGUGATT against SLC30A2, the median seed-adjusted z-score was -0.402 (inactive).

With CAGCUUACAAUACAUCAAATT against ZNF7, the median seed-adjusted z-score is 0 (inactive).

For the sequence CCAAGUAUCUGGUGGUGAATT against NDUFV1, the median seed-adjusted z-score is -0.653 (inactive).

In the case of GGACGGUCGUGAUGGAUAATT against SAFB2, the median seed-adjusted z-score was 0.0394 (inactive).

For the sequence GGAGUUAAGAAUAUUAUGATT against VAMP8, the median seed-adjusted z-score was -0.184 (inactive).

As to GCCCGUCUAUGACAAGAAATT against RELB, the median seed-adjusted z-score was 1.16 (active).

Consider GUUCGAAUCAAGAACCCUATT against NT5C3, for which the median seed-adjusted z-score is -0.456 (inactive).

On to GACUCUGAAUGCUUGCUGUTT against MMS19, for which the median seed-adjusted z-score was 0.0142 (inactive).

For the sequence CCUACUAUCAAGAUUCAAATT against HERC3, the median seed-adjusted z-score was -0.0884 (inactive).

With CCACCCUACUAUGCGCACATT against GJA3, the median seed-adjusted z-score is 0.833 (inactive).

In the case of GGAGCAGACGGUGACCAAATT against CIB3, the median seed-adjusted z-score is 0.234 (inactive).

For the sequence GGAAUUCGAGGAUUAUGCATT against HIAT1, the median seed-adjusted z-score is -0.0612 (inactive).

In the case of CCCUACAUGUGAACAACGATT against PRPF8, the median seed-adjusted z-score was -1.54 (active).

Take CAAUCCAGGUGAUCGCAAATT against TPMT: the median seed-adjusted z-score is 0.19 (inactive).

For the sequence CAUUCGGAGAAGUCGCAAATT against DDX59, the median seed-adjusted z-score is -0.859 (inactive).

Turning to GGCUAUCAUCUACACCCGATT against UGCG, the median seed-adjusted z-score is 0.492 (inactive).

Regarding GCGGUUUACUAUAGACAAATT against IKBKAP, the median seed-adjusted z-score is -0.0316 (inactive).

Turning to CAUCCAUUCUACAUCCGUATT against VHL, the median seed-adjusted z-score was -0.0797 (inactive).

Take GGCUCGCUUUGAAAAGCUATT against LIN7A: the median seed-adjusted z-score was -1.39 (active).

On to GGAAAUUAUGUAGAACCGATT against ALDH7A1, for which the median seed-adjusted z-score is -0.406 (inactive).

As for GGAUGAGGUCUUCACCAAATT against NENF, the median seed-adjusted z-score was -0.778 (inactive).

Take GCAAGAUGAUUUUAUCUCUTT against CDA: the median seed-adjusted z-score is 0.471 (inactive).

Take GAUGUACCUUGAUACAGUATT against IDH3A: the median seed-adjusted z-score is 0.137 (inactive).

On to CAGUAGCAGUGGAAUGGGATT against RBMX, for which the median seed-adjusted z-score is 0.0941 (inactive).

Regarding AAAUUCCCGUCAUUGAAAATT against SNRPA1, the median seed-adjusted z-score was -2.71 (active).

As for CGCUGACCCUGGAGAUGUATT against CALY, the median seed-adjusted z-score is 0.216 (inactive).

As to CCAACAGGAGAGUACGUGATT against STRADA, the median seed-adjusted z-score is 0.415 (inactive).

With CGGAAAGUACUUAAACGGATT against PIAS4, the median seed-adjusted z-score was 0.265 (inactive).

Consider GGGAGGUAGUAAUCCUACATT against PPP1R12B, for which the median seed-adjusted z-score was 0.416 (inactive).

Regarding GCUCUAUGUCUACAUCAAUTT against DAXX, the median seed-adjusted z-score is 0.349 (inactive).

On to GGAGGACAAUCAGCAAGGATT against SPOCK2, for which the median seed-adjusted z-score was 0.967 (inactive).

For the sequence GGACCUGUAUUGGGAACAATT against ASPHD2, the median seed-adjusted z-score is -0.719 (inactive).

Take GAGUCGUUGUCCAUCUUAATT against SR140: the median seed-adjusted z-score was 1.16 (active).

With GCAGAAGAAAGAACCCGUUTT against DYNC1I1, the median seed-adjusted z-score was -0.716 (inactive).

Consider GUUCAUAUGUGACAUCUUUTT against ZFP36L1, for which the median seed-adjusted z-score was -0.933 (inactive).

For the sequence GCGACCAACUGAUUGUCGATT against PTPRZ1, the median seed-adjusted z-score is 1.73 (active).

For the sequence GGAUCAGUAUGGGCAAAGATT against CALB1, the median seed-adjusted z-score is 0.191 (inactive).

Regarding GCAGCUCCAGUAACCUCAATT against ZNF683, the median seed-adjusted z-score was -0.452 (inactive).

For the sequence GCAUCGAGAUCCACGAAGATT against PITPNM3, the median seed-adjusted z-score is -0.0378 (inactive).

For GGACAUGUGCGUCUACCGATT against HOXD13, the median seed-adjusted z-score was 0.116 (inactive).

For the sequence GGAAUUCUUUGGGCUGAAATT against MMP1, the median seed-adjusted z-score is 0.205 (inactive).

For CGAUGUCAGUUUCUAGUAATT against USP42, the median seed-adjusted z-score is -0.0125 (inactive).

In the case of CACAACAUCUUGUAAGACUTT against GNG13, the median seed-adjusted z-score was -0.516 (inactive).

As to GAGACAACAUGAAUGACAATT against CHGB, the median seed-adjusted z-score was -1.29 (active).

Take AGGUUUGGCUCAACUCUGATT against P2RX2: the median seed-adjusted z-score was 0.0454 (inactive).

CCAGCUCCACGAAAAAGAATT against ZNF395: the median seed-adjusted z-score was -0.0986 (inactive).

Consider GAUUGAAACUGACAAGACATT against DLST, for which the median seed-adjusted z-score was 1.16 (active).

For CGAAUAUACCAGGACGAAATT against SATB1, the median seed-adjusted z-score is 0 (inactive).

As to GGACCGCAGCAAUGACAUUTT against SH3KBP1, the median seed-adjusted z-score is -0.34 (inactive).

In the case of GAUGGAUACCUCUACCUGATT against ZNF593, the median seed-adjusted z-score was 0.215 (inactive).

For the sequence CAAGUUCUAUCACUCCUUUTT against IRX2, the median seed-adjusted z-score was -0.409 (inactive).

Turning to CAUGAACCCUUGGUAGAUATT against TBRG1, the median seed-adjusted z-score is -1.47 (active).

In the case of CCACCUACAGAGUGUCCUATT against EMID2, the median seed-adjusted z-score was 0.0465 (inactive).

In the case of GAUGCAUUCGAUGACCUGATT against PTGES2, the median seed-adjusted z-score was -0.02 (inactive).

With GCUCGAGUGGAAGAACUCATT against GLMN, the median seed-adjusted z-score was 0 (inactive).

GAACUAUGAAUAAAGCUUUTT against HAGHL: the median seed-adjusted z-score is -0.334 (inactive).

With GCGAGGGCCUUUUUGAGUATT against CRYAA, the median seed-adjusted z-score is -1.03 (active).

With GGAGUUAGCACUAACAUAATT against NUP98, the median seed-adjusted z-score was 0.168 (inactive).

For the sequence GGAUGAUAAUGCUAAUCCATT against PPP1R3A, the median seed-adjusted z-score is -0.241 (inactive).

CCACCAAUGUAGUCUAUCATT against PAPSS2: the median seed-adjusted z-score is -0.201 (inactive).

ACUUCAUGAUGGAUAUCCATT against KCNN4: the median seed-adjusted z-score was 0.00864 (inactive).

On to GGCUAUGUGCGGGAGUAUATT against PI4KA, for which the median seed-adjusted z-score is 0 (inactive).

CUGUUGCACUUCACAUUUUTT against TRIP13: the median seed-adjusted z-score is 1 (active).

Turning to CGCAAAAAGGCAGACGAAATT against DUX5, the median seed-adjusted z-score was -0.295 (inactive).

Turning to GUGACCUUGUCAUUCCGUATT against RGS5, the median seed-adjusted z-score was 0 (inactive).

For the sequence GCUGAGCUCAGUAACCACATT against LCAT, the median seed-adjusted z-score was 0.526 (inactive).

For the origin of these results see PubChem BioAssay AID1347426 (Functional Genomics Laboratory (NCATS/FGL), 2020).
